Data on ten molecules can be found in the supplement of paper PMC13380429.

For assay [1], the system named is Vero E6 infected with SARS-CoV-2. The assay can be described thus: morphology score (similarity to uninfected cells); higher = more like uninfected cells. Conditions: 24 h.
Assay [2] shares this test system. Put plainly: SARS-CoV-2 infection rate relative to infected DMSO; higher = more infection, active = 60 or less. Conditions: 24 h.

In turn, `NC[C@H]1CC[C@H](C(=O)O)CC1` [tranexamic-acid] (10 µM) yielded a morphology score in assay [1] of 0.0762. Besides, the SARS-CoV-2 infection rate in assay [2] was 108% (inactive).
In assay [1], `C[N+]1(C)CCCC(OC(=O)C(O)(c2ccccc2)c2ccccc2)C1` (stereo not given) [mepenzolate] (10 µM) gave a morphology score of 0.047. Also, the SARS-CoV-2 infection rate in assay [2] was 105% (inactive).
`COc1ccc(Cl)c(Nc2ncnc3cc(OCC4CCN(C)CC4)c(OC)cc23)c1` (10 µM): the morphology score in assay [1] was -0.108. For the same molecule, the SARS-CoV-2 infection rate in assay [2] was 114% (inactive).
In assay [1], `Cc1c[nH]c2ncnc(N3CCC(CN)(C(=O)Nc4cccc(OC(=O)N(C)C)c4)CC3)c12` (10 µM) showed a morphology score of 0.156. The SARS-CoV-2 infection rate in assay [2] was 94% (inactive).
`O=C(O)c1cc(=O)[nH]c(=O)[nH]1` [orotic-acid] (10 µM) registered a morphology score in assay [1] of 0.104. Also, in assay [2], the SARS-CoV-2 infection rate was 104% (inactive).
With `COc1ccc2cc(CCC(C)=O)ccc2c1` [nabumetone] (10 µM), the morphology score in assay [1] was determined as 0.0377. Besides, the SARS-CoV-2 infection rate in assay [2] was 118% (inactive).
On to `CN1C2CCC1CC(OC(=O)C(O)c1ccccc1)C2` (stereo not given) [Homatropine Bromide] (10 µM), for which the morphology score in assay [1] was determined as 0.0164. The SARS-CoV-2 infection rate in assay [2] was 108% (inactive).
As for `O=C(c1c(F)ccc(NS(=O)(=O)N2CC[C@@H](F)C2)c1F)c1c[nH]c2ncc(-c3cnc(C4CC4)nc3)cc12` (10 µM), the morphology score in assay [1] is 0.162. The SARS-CoV-2 infection rate in assay [2] is 103% (inactive).
Consider `Cc1cc(NC(=O)C(c2ccccc2)N2CCCc3ccccc32)no1` (stereo not given) (10 µM), for which the morphology score in assay [1] turned out to be 0.018. Moreover, the SARS-CoV-2 infection rate in assay [2] was 92% (inactive).
For `COc1cc2c(cc1O)C(CCc1ccc(Cl)cc1)N(C)CC2` (stereo not given) (10 µM), in that order: 0.298 and 72% (inactive).
